# Data published in PubChem BioAssay (NCATS).
# Records with an inconclusive call do not appear. Entries that show only a call come without a potency. Calls of active or inactive are those of the source. Calls follow the shape of the dose curve; as a rule, active = well fitted inhibition curve with a large enough effect; inconclusive = small, poorly fitted or top-dose-only effect; inactive = flat fitted curve, though single readings scatter.
# Biological target: Voltage-gated inwardly rectifying potassium channel KCNH2 (Homo sapiens) (UniProt Q12809)
# Sequence (Q12809 whole entry, looked up): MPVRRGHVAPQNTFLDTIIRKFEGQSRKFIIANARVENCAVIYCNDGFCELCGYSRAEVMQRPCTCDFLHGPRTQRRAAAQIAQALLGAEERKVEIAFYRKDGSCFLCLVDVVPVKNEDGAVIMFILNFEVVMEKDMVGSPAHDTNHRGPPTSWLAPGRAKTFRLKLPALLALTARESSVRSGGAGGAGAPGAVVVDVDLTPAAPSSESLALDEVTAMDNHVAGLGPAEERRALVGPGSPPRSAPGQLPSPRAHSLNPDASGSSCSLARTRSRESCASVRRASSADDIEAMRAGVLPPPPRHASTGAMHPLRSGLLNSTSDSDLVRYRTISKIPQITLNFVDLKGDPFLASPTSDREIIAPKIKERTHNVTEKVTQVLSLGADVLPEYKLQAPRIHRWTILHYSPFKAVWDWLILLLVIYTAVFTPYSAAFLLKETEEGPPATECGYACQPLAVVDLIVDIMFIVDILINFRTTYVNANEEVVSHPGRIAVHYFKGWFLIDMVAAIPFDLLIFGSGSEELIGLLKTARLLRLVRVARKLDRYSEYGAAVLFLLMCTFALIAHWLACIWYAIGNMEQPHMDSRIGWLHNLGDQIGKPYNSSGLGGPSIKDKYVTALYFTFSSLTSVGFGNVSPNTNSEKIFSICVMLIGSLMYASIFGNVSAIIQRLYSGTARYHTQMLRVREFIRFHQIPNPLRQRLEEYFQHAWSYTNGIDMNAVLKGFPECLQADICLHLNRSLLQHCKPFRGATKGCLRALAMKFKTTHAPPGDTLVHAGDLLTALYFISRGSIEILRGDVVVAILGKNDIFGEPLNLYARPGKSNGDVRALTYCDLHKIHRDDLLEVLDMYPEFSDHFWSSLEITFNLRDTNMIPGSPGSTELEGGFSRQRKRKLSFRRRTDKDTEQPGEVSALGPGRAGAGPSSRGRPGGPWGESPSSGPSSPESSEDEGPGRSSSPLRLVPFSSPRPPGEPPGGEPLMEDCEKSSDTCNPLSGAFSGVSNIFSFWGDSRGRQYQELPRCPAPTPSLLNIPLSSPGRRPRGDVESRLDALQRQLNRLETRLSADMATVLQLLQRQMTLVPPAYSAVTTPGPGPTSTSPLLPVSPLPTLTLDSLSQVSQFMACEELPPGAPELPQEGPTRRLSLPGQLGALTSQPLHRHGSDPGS
# Assay: qHTS Assay for Small Molecule Inhibitors of the Human hERG Channel Activity (AID 588834);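 also: lower thallium flux fluorescence means stronger hERG block; nearly all actives have a fitted effect of over 50% in size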
# Conditions: U2OS BacMam hERG, FluxOR thallium flux fluorescence; series mostly up to 46.1 µM
# In short: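 Concentration-response qHTS measuring drop in thallium-sensitive dye signal. U2OS cells carrying BacMam hERG; compound exposure ~10 min, then stimulation buffer and 2 min read at 1 sec intervals.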
# Potency is read from the fitted curve at half-maximal effect.
row,SMILES,Potency
1,[S]=[Sb](=[S])[S][Sb](=[S])=[S],inactive
2,CCCCCCC(=O)O[C@H]1CC[C@H]2[C@@H]3CC[C@H]4CC(=O)C=C(C)[C@]4(C)[C@H]3CC[C@]12C,14.1 µM (active)
3,CC(C)CC(NP(=O)(O)O[C@@H]1O[C@@H](C)[C@H](O)[C@@H](O)[C@H]1O)C(=O)NC(Cc1c[nH]c2ccccc12)C(=O)O (some centres undefined),inactive
4,Clc1ccc(C(Cn2ccnc2)OCc2csc3c(Cl)cccc23)c(Cl)c1 (centres undefined),3.98 µM (active)
